# Results: ChEMBL document CHEMBL1157539, “Thousands of chemical starting points for antimalarial lead identification” (Nature, 2010)
# Tests used:
# Type in all cases: functional
# Plasmodium falciparum [1] = assay: GSK_TCMDC: Inhibition of Plasmodium falciparum 3D7 in whole red blood cells, using parasite LDH activity as an index of growth. Test compounds present at 2uM
# Plasmodium falciparum [2] = assay: GSK_TCMDC: Inhibition of Plasmodium falciparum Dd2 in whole red blood cells, using parasite LDH activity as an index of growth. Test compounds present at 2uM
# HepG2 = assay: GSK_TCMDC: Percent inhibition of human HepG2 cell line. Test compounds present at 10uM.
smiles,measurement,setting,value
COC(=O)c1cccc(NC(=O)NCCNc2ccnc(Nc3ccc(F)cc3)n2)c1,Inhibition,Plasmodium falciparum [1],93%
same,Inhibition,Plasmodium falciparum [2],5%
same,Inhibition,HepG2,10%
CCNC(=O)Nc1ccc(-c2cccc(-c3nc4cccc(C)c4[nH]3)c2)cc1,Inhibition,Plasmodium falciparum [1],91%
same,Inhibition,Plasmodium falciparum [2],34%
same,Inhibition,HepG2,16%
CCN(CC)CCNC(=O)c1ccc(NC(=O)c2cn(-c3ccccc3)nc2-c2cccs2)cc1,Inhibition,Plasmodium falciparum [1],100%
same,Inhibition,Plasmodium falciparum [2],94%
same,Inhibition,HepG2,30%
CC(=O)N1CCC(C(=O)Nc2ccc(-c3cccc(-c4nc5cc(C(F)(F)F)ccc5[nH]4)c3)cc2)CC1,Inhibition,Plasmodium falciparum [1],88%
same,Inhibition,Plasmodium falciparum [2],33%
same,Inhibition,HepG2,82%
CS(=O)(=O)N1CC2(CCN(CCC(NC(=O)NCc3ccc(Cl)c(Cl)c3)c3ccc(Cl)c(Cl)c3)CC2)c2ccccc21 (centres undefined),Inhibition,Plasmodium falciparum [1],89%
same,Inhibition,Plasmodium falciparum [2],59%
same,Inhibition,HepG2,19%
Cc1cc(C(F)(F)F)cc(-n2ncc(-c3ccc(C(=O)NCCNCc4ccccc4)cc3)c2N)n1.O=C(O)C(F)(F)F,Inhibition,Plasmodium falciparum [1],91%
same,Inhibition,Plasmodium falciparum [2],9%
same,Inhibition,HepG2,98%
COc1ccc(C2CCN(CCCCNC(=O)c3ccc(NC(=O)c4ccc(Cl)cc4)cc3)CC2)cc1Cl,Inhibition,Plasmodium falciparum [1],97%
same,Inhibition,Plasmodium falciparum [2],75%
same,Inhibition,HepG2,28%
CCCCN(CCCC)Cc1cc2ccccc2cc1O.Cl,Inhibition,Plasmodium falciparum [1],100%
same,Inhibition,Plasmodium falciparum [2],98%
same,Inhibition,HepG2,9%
CN(C)C(=O)O[C@@H]1CN[C@H](C#Cc2cc3ncnc(Nc4ccc5c(cnn5Cc5cccc(F)c5)c4)c3s2)C1.Cl,Inhibition,Plasmodium falciparum [1],97%
same,Inhibition,Plasmodium falciparum [2],68%
same,Inhibition,HepG2,0%
Cl.O=C(/C=C/c1ccc(F)cc1)NC1CCC(CCN2CCc3ccccc3CC2)CC1 (centres undefined),Inhibition,Plasmodium falciparum [1],91%
same,Inhibition,Plasmodium falciparum [2],36%
same,Inhibition,HepG2,27%
C=CCc1cc(C2CCN(CCCCNC(=O)c3ccc(-c4ccc(C#N)cc4)cc3)CC2)c(OCC(N)=O)c2c1CCCC2,Inhibition,Plasmodium falciparum [1],100%
same,Inhibition,Plasmodium falciparum [2],92%
same,Inhibition,HepG2,43%
COc1cc(Cn2ccc3c4c(N)nc(N)nc4ccc32)cc(OC)c1OC,Inhibition,Plasmodium falciparum [1],94%
same,Inhibition,Plasmodium falciparum [2],97%
same,Inhibition,HepG2,66%
Nc1c2c(nc3ccc(Oc4ccc(Br)cc4Br)cc13)CCCC2,Inhibition,Plasmodium falciparum [1],99%
same,Inhibition,Plasmodium falciparum [2],47%
same,Inhibition,HepG2,33%
c1ccc(CSC2=NNC(c3ccccn3)S2)cc1 (centres undefined),Inhibition,Plasmodium falciparum [1],80%
same,Inhibition,Plasmodium falciparum [2],65%
same,Inhibition,HepG2,6%
O=C(CC1NC(=O)c2ccccc21)Nc1ccc(-c2ccc(-c3nc4cc(C(F)(F)F)ccc4[nH]3)cc2)cc1 (centres undefined),Inhibition,Plasmodium falciparum [1],87%
same,Inhibition,Plasmodium falciparum [2],70%
same,Inhibition,HepG2,39%
N#Cc1cccc(C(=O)Nc2ccc(-c3ccc(CN4CCCC4)cc3)cc2)c1.O=C(O)C(F)(F)F,Inhibition,Plasmodium falciparum [1],92%
same,Inhibition,Plasmodium falciparum [2],32%
same,Inhibition,HepG2,38%
COc1ccc(C2CCN(CCCCNC(=O)c3ccc(NC(=O)c4ccc(Cl)cc4)cc3)C2)c(OC)c1 (centres undefined),Inhibition,Plasmodium falciparum [1],84%
same,Inhibition,Plasmodium falciparum [2],0%
same,Inhibition,HepG2,18%
CN1CCCC1CCNC(=O)[C@H](CC1CCCCC1)NC(=O)c1ccc(O)c(-c2ccc(Cl)c(Cl)c2)c1 (some centres undefined),Inhibition,Plasmodium falciparum [1],98%
same,Inhibition,Plasmodium falciparum [2],35%
same,Inhibition,HepG2,0%
COc1cc2c(cc1OCCN1CCC(N3CCCCC3)CC1)N(C(=O)/C=C/c1ccccc1OC(F)(F)F)CC2.Cl,Inhibition,Plasmodium falciparum [1],100%
same,Inhibition,Plasmodium falciparum [2],93%
same,Inhibition,HepG2,64%
CCn1ncc2c(N3CCCC3=O)cc(C(=O)N[C@@H](Cc3ccccc3)[C@H](O)CNC(C)(C)c3cccc(OC)c3)cc21,Inhibition,Plasmodium falciparum [1],98%
same,Inhibition,Plasmodium falciparum [2],97%
same,Inhibition,HepG2,6%
CC(CN(C)C)C(=O)Nc1ccc(-c2ccc(-c3nc4cc(F)ccc4[nH]3)cc2)cc1 (centres undefined),Inhibition,Plasmodium falciparum [1],100%
same,Inhibition,Plasmodium falciparum [2],95%
same,Inhibition,HepG2,14%
CCN(CCCN1CCCCC1)c1cc(C)nc(Nc2cc(F)cc(F)c2)n1.O=C(O)C(F)(F)F,Inhibition,Plasmodium falciparum [1],100%
same,Inhibition,Plasmodium falciparum [2],64%
same,Inhibition,HepG2,15%
CCC[C@@H]([C@@H](CC(C)C)C(=O)N[C@@H](CCC/N=C(/N)NS(C)(=O)=O)C(=O)Nc1nccs1)N(O)C=O,Inhibition,Plasmodium falciparum [1],95%
same,Inhibition,Plasmodium falciparum [2],41%
same,Inhibition,HepG2,10%
CCN(CC)/C(=N/C(=N)Nc1ccc(Cl)c(Cl)c1)NCCCCCCN/C(=N\C(=N)Nc1ccc(Cl)c(Cl)c1)N(CC)CC,Inhibition,Plasmodium falciparum [1],94%
same,Inhibition,Plasmodium falciparum [2],90%
same,Inhibition,HepG2,1%
NC(=O)C1CCN(Cc2cccc(-c3ccc(-c4nc5cc(C(F)(F)F)ccc5[nH]4)cc3)c2)CC1.O=C(O)C(F)(F)F,Inhibition,Plasmodium falciparum [1],100%
same,Inhibition,Plasmodium falciparum [2],94%
same,Inhibition,HepG2,7%
O=C(NC(c1ccccc1)c1ccccc1)C(c1cc2ccccc2o1)N1CCN(C(c2ccccc2)c2ccccc2)CC1 (centres undefined),Inhibition,Plasmodium falciparum [1],95%
same,Inhibition,Plasmodium falciparum [2],78%
same,Inhibition,HepG2,0%
O=C(NCCCN1CCCCC1)c1ccc(Nc2nccc(Nc3ccc(Oc4ccccc4)cc3)n2)cc1,Inhibition,Plasmodium falciparum [1],100%
same,Inhibition,Plasmodium falciparum [2],61%
same,Inhibition,HepG2,30%
CC(=O)Nc1cccc(CN(Cc2ccc(-c3ccc(CNCc4cccnc4)cn3)cc2)C(=O)Cc2cccnc2)c1.O=C(O)C(F)(F)F,Inhibition,Plasmodium falciparum [1],97%
same,Inhibition,Plasmodium falciparum [2],65%
same,Inhibition,HepG2,0%
CS(=O)(=O)c1ccc(CNCc2cccc(-c3ccc(-c4nc5cc(C(F)(F)F)ccc5[nH]4)cc3)c2)cc1.O=C(O)C(F)(F)F,Inhibition,Plasmodium falciparum [1],100%
same,Inhibition,Plasmodium falciparum [2],96%
same,Inhibition,HepG2,31%
COc1ccc2nccc([C@@H](O)CN3CCC(NC(=O)C(c4cc5ccccc5o4)N4CCN(c5ccc(F)cc5)CC4)CC3)c2c1 (some centres undefined),Inhibition,Plasmodium falciparum [1],100%
same,Inhibition,Plasmodium falciparum [2],98%
same,Inhibition,HepG2,15%
CCN(CC)CCN(Cc1ccc(-c2ccc(C(F)(F)F)cc2)cc1)C(=O)Cn1c(CCc2cccc(C#N)c2)nc(=O)c2ccccc21.O=C(O)C(O)C(O)C(=O)O,Inhibition,Plasmodium falciparum [1],100%
same,Inhibition,Plasmodium falciparum [2],47%
same,Inhibition,HepG2,36%
O=C(Nc1ccccc1)Nc1cccc(-c2ccc(-c3nc4cc(C(F)(F)F)ccc4[nH]3)cc2)c1,Inhibition,Plasmodium falciparum [1],100%
same,Inhibition,Plasmodium falciparum [2],37%
same,Inhibition,HepG2,48%
CCCc1cc(NCC)nc(Nc2ccc(C)cc2)n1,Inhibition,Plasmodium falciparum [1],95%
same,Inhibition,Plasmodium falciparum [2],16%
same,Inhibition,HepG2,22%
Cl.O=C(Nc1cccc(Cl)c1)OC1CCCN2CCCCC12 (centres undefined),Inhibition,Plasmodium falciparum [1],85%
same,Inhibition,Plasmodium falciparum [2],0%
same,Inhibition,HepG2,6%
CCc1cn2c3c(cc(C(=O)N[C@@H](Cc4ccccc4)[C@H](O)CNCC(C)C)cc13)N(C)S(=O)(=O)CC2,Inhibition,Plasmodium falciparum [1],98%
same,Inhibition,Plasmodium falciparum [2],99%
same,Inhibition,HepG2,0%
O=C(O)C(F)(F)F.O=S(=O)(NCCN1CCCC1)c1ccc(-c2ccc(CNCc3ccsc3)cc2)cc1,Inhibition,Plasmodium falciparum [1],95%
same,Inhibition,Plasmodium falciparum [2],36%
same,Inhibition,HepG2,44%
Clc1ccc2c(NN=Cc3ccccc3)ccnc2c1,Inhibition,Plasmodium falciparum [1],100%
same,Inhibition,Plasmodium falciparum [2],94%
same,Inhibition,HepG2,0%
COc1ccc(-c2ccc(CN(C)C3CCC(NC(=O)c4cc5ccccc5[nH]4)CC3)cc2)cn1 (centres undefined),Inhibition,Plasmodium falciparum [1],88%
same,Inhibition,Plasmodium falciparum [2],2%
same,Inhibition,HepG2,31%
CC1(C)N=C(N)N=C(N)N1OCc1cc2ccccc2cc1CON1C(N)=NC(N)=NC1(C)C,Inhibition,Plasmodium falciparum [1],92%
same,Inhibition,Plasmodium falciparum [2],51%
same,Inhibition,HepG2,0%
Cl.O=C(Nc1ccc(SC(F)(F)F)cc1)Nc1ccnc2ccccc12,Inhibition,Plasmodium falciparum [1],95%
same,Inhibition,Plasmodium falciparum [2],42%
same,Inhibition,HepG2,26%
NCCCNc1nc(Nc2cccc(C(N)=O)c2)c2c(=O)[nH]ccc2n1.O=C(O)C(F)(F)F,Inhibition,Plasmodium falciparum [1],99%
same,Inhibition,Plasmodium falciparum [2],49%
same,Inhibition,HepG2,9%
CC(=O)Nc1ccc(Nc2c3ccccc3nc3ccccc23)cc1,Inhibition,Plasmodium falciparum [1],89%
same,Inhibition,Plasmodium falciparum [2],62%
same,Inhibition,HepG2,41%
O=C(Nc1ccc(C(=O)OCC(c2ccccc2)c2ccccc2)cc1)N[C@@H](Cc1ccc(O)cc1)C(=O)NC1CCN(Cc2ccc(O)cc2)C1.O=C(O)C(F)(F)F (some centres undefined),Inhibition,Plasmodium falciparum [1],96%
same,Inhibition,Plasmodium falciparum [2],0%
same,Inhibition,HepG2,0%
CN1CCC=C(C(=O)NCC(C)(C)c2nc(-c3ccc(Cl)c(O)c3)c(-c3ccncc3)[nH]2)C1.Cl,Inhibition,Plasmodium falciparum [1],96%
same,Inhibition,Plasmodium falciparum [2],96%
same,Inhibition,HepG2,39%
CCn1c(-c2nonc2N)nc2cnc(Oc3cccc(NC(=O)c4ccc(OCCN5CCCC5)cc4)c3)cc21,Inhibition,Plasmodium falciparum [1],92%
same,Inhibition,Plasmodium falciparum [2],1%
same,Inhibition,HepG2,25%
O=C(O)C(F)(F)F.OCC1CCN(Cc2ccc(-c3ccc(-c4nc5cc(C(F)(F)F)ccc5[nH]4)cc3)cc2)CC1,Inhibition,Plasmodium falciparum [1],100%
same,Inhibition,Plasmodium falciparum [2],91%
same,Inhibition,HepG2,17%
O=C(Nc1cccc(CN2CCCN(Cc3ccc(O)cc3)CC2)c1)c1cc2ccccc2o1.O=C(O)C(F)(F)F,Inhibition,Plasmodium falciparum [1],95%
same,Inhibition,Plasmodium falciparum [2],62%
same,Inhibition,HepG2,10%
C=C1N(C)c2cc([N+](=O)[O-])c(N)cc2C1(C)C,Inhibition,Plasmodium falciparum [1],98%
same,Inhibition,Plasmodium falciparum [2],83%
same,Inhibition,HepG2,22%
COc1ccc(CNC2CCCC2)cc1-c1ccc(S(=O)(=O)NCCN2CCCC2)s1.O=C(O)C(F)(F)F,Inhibition,Plasmodium falciparum [1],96%
same,Inhibition,Plasmodium falciparum [2],17%
same,Inhibition,HepG2,17%
Cc1cc(NCCC(=O)NCCOc2ccccc2)nc(NCc2ccccc2C)n1.O=C(O)C(F)(F)F,Inhibition,Plasmodium falciparum [1],92%
same,Inhibition,Plasmodium falciparum [2],29%
same,Inhibition,HepG2,17%
COc1ccc(C(C(=O)NC2CCN(C[C@H](O)c3ccnc4ccc(OC)cc34)CC2)N2CCc3ccccc3C2)cc1 (some centres undefined),Inhibition,Plasmodium falciparum [1],96%
same,Inhibition,Plasmodium falciparum [2],30%
same,Inhibition,HepG2,19%
CCOc1ccc2[nH]c(C)cc(=NN=Cc3ccccc3Cl)c2c1,Inhibition,Plasmodium falciparum [1],100%
same,Inhibition,Plasmodium falciparum [2],100%
same,Inhibition,HepG2,11%
Cc1noc(C)c1-c1cccc(CNCc2cccc(-c3cccc(-c4nc5cccc(C)c5[nH]4)c3)c2)c1.O=C(O)C(F)(F)F,Inhibition,Plasmodium falciparum [1],100%
same,Inhibition,Plasmodium falciparum [2],66%
same,Inhibition,HepG2,15%
CCCOc1ccc(-c2nonc2NC(=O)c2cccc(OC)c2)cc1OCCC,Inhibition,Plasmodium falciparum [1],94%
same,Inhibition,Plasmodium falciparum [2],100%
same,Inhibition,HepG2,18%
Cl.O=S(=O)(c1ccc(OCc2ccc(Cl)cc2)cc1)c1cc2c(c(-c3ccc(F)cc3)c1)CCN(CC1CC1)CC2,Inhibition,Plasmodium falciparum [1],84%
same,Inhibition,Plasmodium falciparum [2],14%
same,Inhibition,HepG2,0%
O=C(Nc1ccc(Cl)cc1)c1ccc(CN2CCCN(CC3CCCCC3)CC2)cc1.O=C(O)C(F)(F)F,Inhibition,Plasmodium falciparum [1],92%
same,Inhibition,Plasmodium falciparum [2],42%
same,Inhibition,HepG2,48%
Cc1cccc(CN2CCCN(Cc3cccc(C(=O)Nc4ccc(C(C)(C)C)cc4)c3)CC2)c1.O=C(O)C(F)(F)F,Inhibition,Plasmodium falciparum [1],89%
same,Inhibition,Plasmodium falciparum [2],40%
same,Inhibition,HepG2,98%
CC(C)c1sc(N2CCCCC2)nc1C(=O)Nc1ccc(F)cc1C(F)(F)F.O=C(O)C(F)(F)F,Inhibition,Plasmodium falciparum [1],100%
same,Inhibition,Plasmodium falciparum [2],98%
same,Inhibition,HepG2,0%
